Source: PubChem BioAssay (several laboratories)
The list is not random: actives were taken first. Their share in the collection is about 3.3%.
MBD2 inh: blocks human MBD2 binding to methylated DNA; TR-FRET, MBD2 binding to methylated oligonucleotide; inhibition, % at 4.4 µM; 370,000 tested, 0.31% active; in the data active = inhibition above about 13%
PfG6PD inh: PfG6PD (Plasmodium falciparum) enzyme inhibition. PfGluPho enzyme, NADPH resazurin-diaphorase fluorescence. inhibition, % at 20 µM. 350,000 tested, 0.78% active;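 active = inhibition reaching at least a set limit at 20 µM in the primary screen, cut at about 59% in these data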;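 also: 0% = DMSO wells with substrate and 100% = DMSO wells lacking glucose-6-phosphate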
UHRF1 binding: human UHRF1 methylated DNA binding inhibitors; Q96T88; UHRF1 binding to methylated oligo, TR-FRET; inhibition, % at 4.4 µM; 370,000 tested, 0.75% active; in the data active = inhibition above about 21%;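 also: UHRF1 SRA domain binding a hemimethylated CpG hairpin DNA probe; 0% = median of test compound wells and 100% = reference inhibitor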
PRMT1 FP inh: PRMT1 (human) inhibition, primary screen; recombinant PRMT1, activity-based probe fluorescence polarization; inhibition, % at 2.79 µM; 370,000 tested, 1.3% active; AID 652257;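 active = inhibition above about 21% made by adding two undisclosed values, limit read from the data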
PfM18AAP inh-1: PfM18AAP enzyme inhibition. recombinant PfM18AAP, H-Glu-NHMec fluorogenic cleavage. inhibition, % at 7.35 µM. 290,000 tested, 1.2% active;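 active = inhibition above the campaign mean inhibition over all tested compounds plus 3 SD, cut at about 28% in these data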;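 also: 0% = plate median of test compound wells and 100% = 2 mM ZnCl2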
PfM18AAP inh-2: confirmation of Plasmodium falciparum M18 aspartyl aminopeptidase inhibitors. inhibition, % at 7.35 µM. 2,400 tested, 28% active. recombinant PfM18AAP, H-Glu-NHMec fluorogenic cleavage. shares compounds with PfM18AAP inh-1. AID 2170;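 active = mean inhibition over replicate wells above the hit cutoff set for the earlier primary screen, cut at about 29% in these data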;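 also: 0% = median of test compound wells and 100% = 2 mM ZnCl2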
CTSL1 counter: Cathepsin L (human) inhibition, confirmation; shares compounds with PfM18AAP inh-1; purified cathepsin L1, Z-Leu-Arg-MCA fluorescence; inhibition, % at 5.96 µM; 2,400 tested, under 10 active; AID 2178;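 active = average inhibition across replicates above the hit cutoff set in the earlier primary screen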;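 also: 0% = median of test compound wells and 100% = Z-Phe-Ala-diazomethylketone 1 µM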
Target sequence (P07711 whole entry, looked up): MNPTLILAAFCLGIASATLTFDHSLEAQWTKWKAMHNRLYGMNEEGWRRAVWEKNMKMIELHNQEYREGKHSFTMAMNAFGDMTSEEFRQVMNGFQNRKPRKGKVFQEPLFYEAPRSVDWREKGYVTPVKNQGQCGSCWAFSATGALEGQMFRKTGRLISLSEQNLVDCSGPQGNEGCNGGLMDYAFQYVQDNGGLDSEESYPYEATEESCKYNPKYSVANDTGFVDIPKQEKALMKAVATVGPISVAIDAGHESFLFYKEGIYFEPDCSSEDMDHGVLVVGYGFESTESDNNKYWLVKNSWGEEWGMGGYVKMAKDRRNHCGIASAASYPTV
Starred values were filed as active, the others as inactive; x = not tested or not shown.

SMILES	MBD2 inh	PfG6PD inh	UHRF1 binding	PRMT1 FP inh	PfM18AAP inh-1	PfM18AAP inh-2	CTSL1 counter
COC1C=COC2(C)Oc3c(C)c(O)c4c(O)c(c(CN5CCN(C)CC5)c(O)c4c3C2=O)NC(=O)C(C)=CC=CC(C)C(O)C(C)C(O)C(C)C(OC(C)=O)C1C (stereo not drawn)	-14	27	-8	8	x	x	x
CC(C)C[C@H]1CN([C@@H](Cc2ccccc2)CN2CCC[C@H]2CN2C(=O)C(=O)NC[C@@H]2Cc2ccccc2)C(=O)C(=O)N1CC1CCCCCC1	0	x	3	-1	x	x	x
CSCCC(NC(=O)c1ccccc1Cl)C(=O)N1CCN(C(C)=O)CC1 (stereo not drawn)	3	-4	0	-1	x	x	x
O=C(/C=C/c1ccccc1)Nc1ncn[nH]1	x	-12	x	x	45*	48*	-2
Cc1[nH]c2ccccc2c1/C=N/Nc1ccc([N+](=O)[O-])cc1	-13	35	-7	-2	34*	-41	2
Cc1cc(O)c2/c(=N\N)c(-c3csc(C)n3)coc2c1	0	37	-2	-2	71*	48*	-1
COc1cccc(C(=O)Nc2ccc(Oc3nnc(-c4ccccc4)c4ccccc34)cc2)c1	-2	x	-3	-3	x	x	x
CC(=O)N1CCN(S(=O)(=O)c2cccc(C(=O)OCc3cccc(F)c3)c2)CC1	1	3	3	-5	x	x	x
CCn1c(-c2cccnc2)n[nH]c1=S	-2	27	-6	3	8	x	x
Cc1ccc(S(=O)(=O)N/N=C/c2ccc(O)c(O)c2)cc1[N+](=O)[O-]	2	2	2	0	54*	45*	4
N#CCC[C@@H]1CC[C@]2(CCCN(Cc3ccc(Cl)cc3)C2)O1	1	x	2	1	x	x	x
O=C(NCC1CCN(C(=O)C(=O)c2cccs2)CC1)c1ccc2c(c1)OCO2	0	x	8	-2	x	x	x
Clc1ccc(CN2CCN(N=Cc3c4ccccc4cc4ccccc34)CC2)cc1	1	x	-1	3	x	x	x
COc1cccc(/C=N/Nc2nnc(C)n2N)c1O	4	24	10	1	39*	-8	0
CCCN(CC1CC1)c1c2c(nc3ncnn13)CCCC2	4	x	-1	0	x	x	x
CCN(CC)CCn1c2ccccc2c2nc3ccccc3nc21	7	8	-1	-5	-3	x	x
COCCSc1ncccc1-c1nc2ccccc2[nH]1	0	x	0	-2	x	x	x
Cc1ccc(NS(=O)(=O)c2cc(NC(=O)c3ccc4c(c3)NC(=O)CS4)ccc2Cl)c(C)c1	0	45	-3	20	32*	-24	-10
O=C(O)c1c2c(nc3ccc(Cl)cc13)CCC2	-7	16	3	4	1	x	x
CN(C)c1ccc(C(c2nnnn2C2CCCCC2)N2CCN(C(=O)c3ccco3)CC2)cc1 (stereo not drawn)	x	x	x	x	-1	x	x
CCC(NC(C)C)C(O)c1ccc(O)c(O)c1 (stereo not drawn)	1	33	-3	3	52*	10	-4
Cc1ccc(S(=O)(=O)N2CCCC(C(=O)Nc3c(C)n(C)n(-c4ccccc4)c3=O)C2)cc1C (stereo not drawn)	-3	x	1	-5	x	x	x
COc1ccc(N2C(N)=C(C#N)C(c3ccsc3)C3=C2CCCC3=O)c(OC)c1 (stereo not drawn)	5	19	-4	2	35*	-33	-4
COc1ccc(C(=O)OCCN2CCN(C3CN(Cc4cn(Cc5ccccc5C(F)(F)F)nn4)S(=O)(=O)C3)CC2)cc1OC (stereo not drawn)	8	x	15	-4	x	x	x
CCc1c(C)sc(NC(=O)/C=C/C(=O)O)c1C(N)=O	0	-4	-2	9	34*	-42	-1
SMILES	MBD2 inh	PfG6PD inh	UHRF1 binding	PRMT1 FP inh	PfM18AAP inh-1	PfM18AAP inh-2	CTSL1 counter
COc1cc2c(C(F)(F)F)c(-c3ccc(C#N)cc3)oc(=O)c2cc1OC	-6	-5	-1	0	x	x	x
O=C(O)c1ccc(N/N=C2/CCCc3ccccc32)cc1	-6	-24	1	14	34*	-7	8
CCOc1ccc(NC(=O)c2sc3nc(N4CCOCC4)c4c(c3c2N)CCCC4)cc1	2	42	14	17	43*	15	5
CCN(CCCNC(=O)c1ccc(N2CCCC2=O)cc1)c1cccc(C)c1	4	14	-1	-2	41*	-17	2
Cc1cccc(C)c1OCc1cn(CC(=O)c2ccc(O)cc2)nn1	9	7	19	6	x	x	x
CCC(=O)Nc1nc2ccc(NC(=O)COc3ccccc3)cc2s1	4	-3	12	4	43*	-42	-10
Cc1cc(N/N=C/c2ccc(O)cc2O)nc(-c2ccccc2O)n1	x	30	x	x	52*	54*	-1
COc1ccc(-n2c(SCC(=O)NNC(=S)Nc3ccc(C)cc3)nnc2-c2ccccc2)cc1	-2	x	-5	-2	x	x	x
